# Assays:
# [1] = tested on: P. falciparum NF54-pfs16-GFP early (I-III) stage gametocytes; test: relative % inhibition of viable gametocyte number; higher = more gametocytocidal; details: stage: early (I-III) gametocyte, incubation 72 h
# Procedure, shortened: (§1)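 Viable gametocytes were counted by confocal imaging as elongated GFP objects carrying MitoTracker Red signal above a cut-off, after 72 h of compound exposure (5 or 0.5 µM) at 37°C in 5% CO2 and 5% O2 and overnight staining. The NF54 pfs16-GFP gametocytes had been magnet-isolated at early (I/IIa, day 2) or late (day 8) stage and plated at 10% parasitaemia, 0.1% haematocrit in 384-well poly-D-lysine imaging plates. Relative inhibition was normalised to vehicle and positive-control wells within each plate.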
# [2] = tested on: P. falciparum NF54-pfs16-GFP late (IV-V) stage gametocytes; test: as above; details: stage: late (IV-V) gametocyte, incubation 72 h
# Procedure, shortened: as §1
Compound,relative % inhibition ([1]; 0.5 µM),relative % inhibition ([1]; 5 µM),relative % inhibition ([2]; 0.5 µM),relative % inhibition ([2]; 5 µM)
OC(Cn1nnc2ccccc21)Cn1c2ccc(Br)cc2c2cc(Br)ccc21 (configuration not stated),5.28%,83.6%,18.2%,43.4%
CCCc1c(CC)c(=N)c2ccccc2n1C,25.1%,19.6%,7.6%,-7.96%
FC(F)(F)c1cccc(Nc2nc(-c3ccccc3)nc3ncccc23)c1,5.1%,-19.6%,2.84%,-1.26%
COc1ccc(C=C2SC(Nc3ccc(F)cc3)=NC2=O)c(OC)c1,2.18%,8.91%,24.9%,87.9%
Cc1cccc(N2C(=O)C3C(C2=O)C2(c4ccccc4)C(=O)C3(c3ccccc3)C(c3ccc4c(c3)OCO4)=C2c2ccc3c(c2)OCO3)c1 (configuration not stated),56.2%,66.1%,24.7%,10.9%
CN(C)CCCNc1c2ccccc2nc2ccccc12,85.1%,101%,57.9%,101%
OC1=C2C(=Nc3ccccc3SC2c2ccc(Br)cc2)c2ccccc21 (configuration not stated),3.13%,35.9%,71.4%,73%
O=C(Nc1ccc(N2CCN(Cc3ccccc3)CC2)cc1)c1cccs1,14.2%,6.41%,6.6%,16.2%
Cc1ccc2cc3c(N)c4c(C)ccc(C)c4nc3nc2c1,4.09%,91%,8.68%,50.1%
Cc1cc(N(C)C)nc(Nc2ccc(NC(=O)Nc3ccccc3)cc2)n1,24.5%,8.02%,24%,1.55%
COc1ccc2c(c1)C1(Nc3ccccc3-c3nc4ccccc4n31)C(=O)N2 (configuration not stated),55.7%,84.8%,37.6%,63.5%
COc1cccc(C(=O)Nc2ccc(-c3nc4ccccc4[nH]3)cc2)c1,12.4%,-15.3%,20%,-5.77%
CCOC(=O)c1cnc2ccc(OC)cc2c1Nc1ccc(N2CCN(C)CC2)cc1,53%,24.4%,11.9%,19.4%
Cc1ccc(-c2nc3ccccc3o2)cc1NCc1cc(Cc2ccccc2)ccc1O,9.8%,95.1%,13.4%,48.6%
CCOc1cc2c(cc1OCC)C(c1cc(Cl)ccc1O)NCC2 (configuration not stated),13%,102%,19%,26.7%
CC(C)OCc1cc(CN2CCN(c3cccc(Cl)c3)CC2)c(O)c2ncccc12,10.9%,96.4%,8.7%,98.4%
CC1CCN(Cc2ccc(NC(=O)c3cc4ccc5cccnc5c4[nH]3)cc2)CC1,19.6%,94%,0.926%,12%
COc1ccc(-n2ccnc2SCC(=O)Nc2cc(C)ccc2C)c(OC)c1,3.61%,-5.2%,-4.39%,15.9%
O=C(NC1CCCCC1)C(c1cccs1)N(CCc1ccccc1)C(=O)c1ccco1 (configuration not stated),0.574%,17.5%,5.55%,6.74%
COc1ccc2c(c1OC)C(=O)N1c3ccccc3N=C(c3ccc(C)cc3)CC21 (configuration not stated),11.7%,60.6%,-8.16%,5.82%
CCOc1ccc(-n2cc(-c3ccccc3)c3c(SCc4cc(C)ccc4C)ncnc32)cc1,-4.24%,-7.96%,11.3%,19.7%
O=C(NC1CCCC1)c1ccc(N2CCC(NCc3cccc(C(F)(F)F)c3)CC2)cc1,2.61%,22.8%,6.99%,44.5%
CCOC(=O)c1cnc2c(C)cc(C)cc2c1Nc1ccc(OC)c(OC)c1,2.37%,7.56%,-4.75%,3.59%
CCC(O)c1ccc(Br)cc1NC(=O)c1cccc(Cl)c1 (configuration not stated),3.28%,93.3%,12%,28.6%
O=C(Nc1ccc(CN2CCOCC2)cc1)c1ccc(-c2ccc(Br)cc2)o1,16.2%,-18%,27.9%,4.05%

Compound,relative % inhibition ([1]; 0.5 µM),relative % inhibition ([1]; 5 µM),relative % inhibition ([2]; 0.5 µM),relative % inhibition ([2]; 5 µM)
COc1ccc(Nc2nc(NCc3ccccc3)c3ccccc3n2)cc1,84.8%,98.1%,81.6%,107%
Cc1cc(C=C2SC(=Nc3ccccc3)N(C3CCCC3)C2=O)c(C)n1-c1ccc(Cl)cc1,15%,2.67%,-2.31%,31.2%
FC(F)(F)c1cccc(Nc2nc3ccccc3nc2Nc2cccc(C(F)(F)F)c2)c1,96.8%,102%,105%,103%
COc1ccc(-c2cc(=O)oc3c4c(ccc23)OCN(Cc2ccc(F)cc2)C4)cc1,-4.17%,73.2%,25.1%,34.8%
O=C(c1ccccc1F)N(Cc1ccc(Cl)cc1)c1ccccn1,-17.2%,-20.6%,2.03%,16.8%
COc1ccc(C=C2SC(=N)N(c3ccccc3OC)C2=O)cc1,11%,63.6%,0%,67.5%
Cc1ccc(-c2cc3nc4c(c(O)n3n2)CCCC4)cc1,5.35%,-1.24%,4.75%,9.04%
Cc1cc(NCCN2CCCCC2)c2ccc3ccccc3c2n1,10.2%,97.3%,4.67%,36.7%
CCOC(=O)C1CCN(C(=O)CN2C(=O)c3ccccc3C2c2c[nH]c3ccccc23)CC1 (configuration not stated),7.45%,98.3%,28.9%,63.3%
COc1nc(Nc2ccc(C(C)C)cc2)nc(OC)n1,24.9%,0.105%,-0.358%,-10.9%
CCOC(=O)c1c(C)n(-c2ccc(Cl)cc2)c2ccc(OC(=O)C=Cc3ccccc3)cc12,15.8%,26.8%,11.1%,11.5%
COc1ccc(-c2c(C)nn3c(N)c(C#N)cnc23)cc1OC,-24.1%,22.9%,63.6%,108%
CCOc1cc2c(cc1OCC)C(c1cc(C)c(O)c(C)c1)NCC2 (configuration not stated),18.2%,102%,24.3%,34.7%
CN1CCN(c2ccc(Nc3c4ccccc4nc4ccccc34)cc2)CC1,100%,101%,91.3%,104%
COc1cccc(Nc2nc(N)c3ccccc3n2)c1,-16.5%,-5.49%,7.14%,1.59%
c1ccc(-c2ccc(-c3nc4ccccc4[nH]3)cc2)cc1,-4.6%,-6.39%,15.9%,5.71%
Cc1cc(Nc2ccc(OCc3ccccc3)cc2)nc2cc(O)ccc12,12.6%,95.1%,35.1%,78.3%
O=C1C2=C(Nc3ccccc3SC2c2ccccc2)c2ccccc21 (configuration not stated),-7.59%,-12.7%,61.6%,55.8%
Nc1nc(Nc2cccc(F)c2)nc2ccccc12,5.49%,-3.66%,15.1%,2.78%
Cc1ccc(C)c(-c2csc(Nc3ccc(C)c(C)c3)n2)c1,9.93%,-13.3%,15.6%,41.4%
CCOC(=O)C1=C(c2ccccc2)N=c2sc(=Cc3cc(C)n(-c4ccc(F)cc4)c3C)c(=O)n2C1c1cccc(OC)c1OC (configuration not stated),14.6%,96.5%,50.5%,59.1%
CCOC(=O)C1=C(C)N=c2sc(=Cc3cc(Cl)ccc3O)c(=O)n2C1c1ccc(OC)cc1 (configuration not stated),105%,108%,94.5%,103%
CCN(CC)CCCNc1ccnc2cc3ccccc3cc12,11%,-7.44%,-7.72%,-8.3%
CCN1CCN(c2cc(C)c3cc(NC(=O)c4ccc(OC)c(OC)c4)ccc3n2)CC1,11.4%,14.1%,-6.56%,3.96%
Oc1ccc(Cl)cc1CNc1nc2ccccc2[nH]1,16.5%,37.3%,-1.55%,13.6%

Compound,relative % inhibition ([1]; 0.5 µM),relative % inhibition ([1]; 5 µM),relative % inhibition ([2]; 0.5 µM),relative % inhibition ([2]; 5 µM)
CC(=O)Nc1nnc(SCc2c(C)cc(C(C)(C)C)cc2C)s1,13.5%,19.8%,-4.86%,60.7%
COc1ccc(C(=O)Nc2ccc3nc(N4CCCCC4)cc(C)c3c2)cc1OC,-8%,7.62%,3.3%,51.2%
CCOc1ccccc1NC(=O)CN1CCN(C(=O)c2ccco2)CC1,11.3%,9%,-18.2%,-2.45%
Cc1ccc(C)c(Cn2c(N3CCC(C(=O)NCc4cccs4)CC3)nc3ccccc32)c1,13.8%,39.4%,6.18%,31.6%
CCCC(c1nnnn1C1CCCCC1)N1CCN(C(=O)c2ccco2)CC1 (configuration not stated),0.873%,-28.3%,-2.74%,2.82%
COc1ccc(-c2nonc2NC(=O)c2cccc(C)c2)cc1OC,15.3%,39.2%,-13.4%,-9.12%
Cc1[nH]c(-c2ccc(F)cc2)cc1C(=O)NC1CCN(Cc2ccccc2)CC1,14.7%,75.3%,6.29%,15.4%
Cc1cc(NC(=O)c2cccc(C(F)(F)F)c2)n(-c2nc(-c3ccc4c(c3)OCO4)cs2)n1,-23.4%,-25.9%,18.8%,10.5%
COc1ccc2sc(N(Cc3cccnc3)C(=O)c3ccc(C#N)cc3)nc2c1,9.23%,7.65%,-14.5%,8.48%
CCCN(CCC)CCCNC(=O)c1cc2c(-c3ccc(OC)c(OC)c3)nn(C)c2s1,29.6%,43.5%,18.3%,-7.44%
CNCCCNc1ccnc2cc(Cl)ccc12,106%,106%,26.6%,39.1%
CN(C)c1ccc(N=Cc2ccc(N3CCOCC3)cc2)cc1,2.5%,48.6%,22.1%,62%
COC(=O)c1ccc(Cl)c2c1C1C=CCC1C(c1cccc3ccccc13)N2 (configuration not stated),-9.28%,8.02%,-9.69%,35.3%
COc1ccccc1N1C(=N)SC(=Cc2ccc(OCc3ccccc3F)cc2)C1=O,2.18%,25.8%,32.6%,69.4%
Cc1ccc(Cn2c(N3CCC(C(=O)NCc4cccs4)CC3)nc3ccccc32)cc1,10.4%,35.6%,5.62%,23.8%
Cc1cc(C)c2c(c1)OCN(Cc1ccccc1Cl)C2,59.9%,93.6%,31.1%,47.8%
CN(C)c1ccc(N2C(N)=NC(N)=NC2(C)C)cc1,-7.59%,-3.16%,20.3%,-8.27%
Cc1ccc(Nc2nc(N)c3ccccc3n2)cc1Cl,-26.6%,24.5%,22.5%,38.4%
CCn1c2c(c(=N)c3c1CCC3)CCCC2,-1.17%,25.3%,10.1%,-7.91%
CCOc1cc2c(cc1OCC)C(c1cc(OC)c(O)cc1Cl)NCC2 (configuration not stated),22.5%,100%,25.6%,48.3%
CCn1c(SCC(=O)Nc2cc(C(F)(F)F)ccc2Cl)nc2ccccc2c1=O,27.2%,5.95%,5.8%,-6.79%
CCOC(=O)c1cnc2c(CC)cccc2c1O,-5.02%,0.0948%,21.6%,45.2%
CCOc1ccc(C2N(C)c3ccccc3N2C)cc1,5%,15.9%,-6.22%,-12.5%
